SMILES strings stand for the structures. The source made the active and inactive calls.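 How the source made its calls, unless noted: active means fluorescence slope higher than the sample average by over 3 SD (cut at about -0.22 in these data, passing the limit was not always enough); inactive means the rest.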

Test [1] is described as follows: inhibitors of TNFa-induced NFkB p65 translocation, primary screen, imaging, HUVEC, MLSMR starter and 10KST1 sets (AID 438;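 active means inhibition above 20% together with a positive visual image hit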;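 further: compound added about 3h40 before a 20 min TNFalpha stimulation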;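 on inhibition: signal is the nuclear over cytoplasmic p65 intensity ratio per well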). To be noted: HUVEC TNFa-induced p65 nuclear translocation; cell count: measured here: nuclei count (cytotoxicity indicator), at 2.08 µM; inhibition: at 2 µM, stronger effect = higher value, 0% TNFa-plus-vehicle, 100% no-TNFa wells.
The nature of test [2]: reduction of polyQ htt aggregates in cells – imaging, exon1htt(103Q)mCFP cells, high-content imaging, primary screen (AID 483;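 active means visual image review flags a hit and inhibition of aggregation exceeds 20%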;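 further: compound exposure lasted 3 days before fixation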;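 on nuclei count: percent of the per-plate median nuclei count of sample wells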). To be noted: exon1htt(103Q)mCFP cell line, aggregate imaging, at 2 µM; inhibition of aggregation: stronger effect = higher value; nuclei count: measured here: cell count, toxicity.
A short description of test [3]: endothelial E-selectin expression blockers – imaging, HUVEC, immunofluorescence, MLSMR starter and 10KST1 sets, primary screen (AID 487;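 active means visually confirmed hit in the image check and inhibition above 20%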;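 on inhibition: signal is fraction of cell area covered by stained E-selectin grains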;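 on nuclei count: 100% = median nuclei count of all wells on the same plate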). The following applies: HUVEC TNFalpha-induced E-selectin immunofluorescence imaging, at 2 µM; inhibition: stronger effect = higher value; nuclei count: measured here: cell number, toxicity.
Test [4] has as its target Voltage-gated potassium channel subunit beta-2 (Rattus norvegicus) (UniProt P62483). In words: inhibitors of rat Kvbeta2 reductase activity – biochemical, NADPH fluorescence, primary screen (AID 622).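 Further: slope of raw intensity against log time taken from 70 to 1610 s.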 To be noted: recombinant KvBeta, 4-cyanobenzaldehyde reduction, at 10 µM, stronger effect = higher value.
For test [5] the target is unchanged. In words: enhancers of rat Kvbeta2 NADPH turnover – biochemical, NADPH fluorescence, primary screen (AID 623;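 active means NADPH fluorescence slope more negative than the mean of all samples by about 3 SD, 99.7% confidence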;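 further: fluorescence intensity change per second fitted from 20 to 320 s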). The following applies: Recombinant KvBeta, NADPH fluorescence decrease slope, 10 min; at 10 µM; stronger effect = lower value.
The target of test [6] is Alpha-2C adrenergic receptor (Homo sapiens) (UniProt P18825). In words: compounds altering alpha2C-coupled GIRK flux – cell-based, HEK293 alpha2C/GIRK1/2, thallium flux, primary screen (AID 624;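 active means fluorescence slope after compound addition differing from the mean of all screened samples at 99.7% confidence, in either direction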;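 further: slope of fluorescence ratio to pre-addition baseline per second over 15 to 24 s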). To be noted: thallium flux BTC fluorescence, at 10 µM, actives lie on both sides.
Sequence of Alpha-2C adrenergic receptor (Homo sapiens) (P18825 whole entry, looked up): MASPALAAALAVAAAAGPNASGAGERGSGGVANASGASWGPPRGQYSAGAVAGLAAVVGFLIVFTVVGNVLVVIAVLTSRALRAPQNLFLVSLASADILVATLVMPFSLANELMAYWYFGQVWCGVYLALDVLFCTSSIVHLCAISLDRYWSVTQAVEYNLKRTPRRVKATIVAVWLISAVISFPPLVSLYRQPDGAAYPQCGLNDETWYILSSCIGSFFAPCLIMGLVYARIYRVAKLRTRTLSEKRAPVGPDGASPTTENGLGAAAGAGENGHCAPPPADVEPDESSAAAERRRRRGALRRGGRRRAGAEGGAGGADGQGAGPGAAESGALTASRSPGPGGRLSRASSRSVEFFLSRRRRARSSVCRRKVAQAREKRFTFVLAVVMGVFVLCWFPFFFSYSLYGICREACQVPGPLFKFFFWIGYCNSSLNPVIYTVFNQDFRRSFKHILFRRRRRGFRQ
The nature of test [7]: blockers of RIG-like receptor reporter activation – cell-based, Sendai virus stimulus, luciferase, 10K MLSCN set, TLR/RLR signaling modifier project, primary screen (AID 602276;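 active means inhibition at or above 50% at 10 µM; inactive means inhibition below 50%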;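 further: firefly luciferase from ISG56 promoter only with Renilla not read in this screen; 0% = Sendai virus plus DMSO and 100% = medium plus DMSO without virus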). The following applies: HEK293 RL24 IRF3 luciferase reporter, at 10 µM, stronger effect = higher value. (A reporter such as luciferase makes a cellular process visible.)
Test [8] in a line: TLR3 IRF3 reporter activation blockers – cell-based, poly I:C stimulus, luciferase, 10K MLSCN set, primary screen (AID 602277;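 active means inhibition of the reporter signal at or above 50%; inactive means inhibition below 50%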). To be noted: HEK293-TLR3 RL24 IRF3 luciferase reporter, at 10 µM, stronger effect = higher value.

Sequence of Voltage-gated potassium channel subunit beta-2 (Rattus norvegicus) (P62483 whole entry, looked up): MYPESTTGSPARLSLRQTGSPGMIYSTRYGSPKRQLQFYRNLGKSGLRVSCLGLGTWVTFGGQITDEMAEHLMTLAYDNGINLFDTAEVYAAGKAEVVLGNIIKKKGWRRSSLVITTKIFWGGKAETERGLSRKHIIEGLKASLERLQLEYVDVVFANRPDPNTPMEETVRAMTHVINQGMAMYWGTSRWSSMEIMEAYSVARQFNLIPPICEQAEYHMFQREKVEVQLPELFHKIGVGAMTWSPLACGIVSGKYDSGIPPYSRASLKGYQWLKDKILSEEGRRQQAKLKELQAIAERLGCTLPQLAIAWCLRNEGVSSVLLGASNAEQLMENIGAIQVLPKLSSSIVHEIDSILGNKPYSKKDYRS

As to `O=C(CSc1ncnc2c1oc1ccccc12)Nc1ccccc1C(F)(F)F`, the cell count in test [1] was 657. The inhibition (as a rule, the change of the read-out against control, counted positive when it falls) in test [1] was -2.9% (inactive); in test [3], -13.2% (inactive); in test [7], -3.61% (inactive); in test [8], 1.95% (inactive). Also, the inhibition of aggregation in test [2] was -15.8% (inactive). Also, the nuclei count turned out to be 69.1% in test [2] and 106% in test [3]. For the same molecule, the fluorescence slope in test [4] is -0.556 (inactive). In addition, the NADPH fluorescence slope in test [5] was -5.9e-06 (inactive). The slope in test [6] is 0.00657 (inactive).
Regarding `CC1/C(=N/O)C(CN(C)C)C2CC1C2(C)C` (centres undefined), the cell count in test [1] was determined as 347. Further, the inhibition is -2.5% (inactive) in test [1], 13.2% (inactive) in test [3], 3% (inactive) in test [7] and 11.5% (inactive) in test [8]. For the same molecule, the inhibition of aggregation in test [2] is 7.8% (inactive). For the same molecule, the nuclei count in test [2] was determined as 30.1%; in test [3], 101%. The fluorescence slope in test [4] was -0.592 (inactive). Also, the NADPH fluorescence slope in test [5] was 1.8e-05 (inactive). Also, the slope in test [6] is 0.0062 (inactive).
As to `COc1cccc(-c2cc(C(=O)N3CCCCCC3)no2)c1`, the cell count in test [1] turned out to be 519. Also, the inhibition is -11.6% (inactive) in test [1], -44.3% (inactive) in test [3], -24.6% (inactive) in test [7] and -141% (inactive) in test [8]. Also, the inhibition of aggregation in test [2] is -8.6% (inactive). Further, the nuclei count was 82.4% in test [2] and 116% in test [3]. Moreover, the fluorescence slope in test [4] is -0.522 (inactive). Further, the NADPH fluorescence slope in test [5] is -3.5e-05 (inactive). Further, in test [6], the slope was 0.00692 (inactive).
`CCCNS(=O)(=O)c1ccc(C(=O)NCC2CCCO2)cc1` (centres undefined): the cell count in test [1] came out at 482. The inhibition is 2.6% (inactive) in test [1], -95.5% (inactive) in test [3], 10.8% (inactive) in test [7] and 20.7% (inactive) in test [8]. Besides, the inhibition of aggregation in test [2] is -16.7% (inactive). Moreover, the nuclei count in test [2] and in test [3] was 114% throughout. Besides, the fluorescence slope in test [4] was -0.529 (inactive). The NADPH fluorescence slope in test [5] was -4.9e-05 (inactive). The slope in test [6] is 0.00794 (inactive).
Take `CCOC(=O)C(NC(=O)c1ccc(OC)cc1)(N1CCOCC1)C(F)(F)F` (centres undefined): the cell count in test [1] turned out to be 551. Moreover, the inhibition in test [1] is -0.5% (inactive); in test [3], 29.4% (inactive); in test [7] it was -14.4% (inactive); in test [8], -22.3% (inactive). Also, the inhibition of aggregation in test [2] is -14.5% (inactive). The nuclei count in test [2] came to 108%; in test [3], 88.9%. The fluorescence slope in test [4] is -0.59 (inactive). In addition, the NADPH fluorescence slope in test [5] is -4.2e-05 (inactive). Also, the slope in test [6] was 0.00726 (inactive).
Take `CCOC(=O)c1cc(CC)sc1NC(=O)CCC(=O)O`: the cell count in test [1] is 415. In addition, the inhibition is -3.2% (inactive) in test [1], -75.3% (inactive) in test [3], 22% (inactive) in test [7] and 26.5% (inactive) in test [8]. The inhibition of aggregation in test [2] is 3% (inactive). The figures for the nuclei count in test [2] and in test [3] were 99.8% and 109%, respectively. Besides, the fluorescence slope in test [4] is -0.433 (inactive). Further, the NADPH fluorescence slope in test [5] was -4.9e-06 (inactive). For the same molecule, the slope in test [6] is 0.00617 (inactive).
With `CC1(CC(=O)O)C(=O)N=C2C=CC=CN21` (centres undefined), the cell count in test [1] is 489. The inhibition in test [1] is -10.7% (inactive); in test [3] it was 12.8% (inactive); in test [7], 19.8% (inactive); in test [8], 22.1% (inactive). Also, the inhibition of aggregation in test [2] was 17.4% (inactive). Further, the nuclei count stood at 77.5% in test [2] and 97.8% in test [3]. The fluorescence slope in test [4] was -0.318 (inactive). The NADPH fluorescence slope in test [5] was 2.3e-05 (inactive). Besides, the slope in test [6] was 0.0089 (inactive).
In the case of `COc1ccc(C(=O)Oc2c(CN3CCOCC3)cc(Cl)c3cccnc23)cc1OC`, in test [1], the cell count is 601. Further, the inhibition was -2.4% (inactive) in test [1], -53.1% (inactive) in test [3], -3.08% (inactive) in test [7] and 30.9% (inactive) in test [8]. For the same molecule, in test [2], the inhibition of aggregation is -3.9% (inactive). The results for the nuclei count in test [2] and in test [3] were 100% and 111%, respectively. In test [4], the fluorescence slope was -0.533 (inactive). For the same molecule, the NADPH fluorescence slope in test [5] is -2.5e-05 (inactive). In addition, the slope in test [6] was 0.00812 (inactive).
Consider `O=C(COc1cccc(Oc2ccccc2)c1)Nc1ncccn1`, for which the cell count in test [1] turned out to be 739. The inhibition in test [1] was 3.1% (inactive); in test [3], -25.1% (inactive); in test [7] it was 4.77% (inactive); in test [8], 4.74% (inactive). In addition, the inhibition of aggregation in test [2] is 12.8% (inactive). Besides, the nuclei count was found to be 103% in test [2] and 111% in test [3]. Further, in test [4], the fluorescence slope was -0.609 (inactive). For the same molecule, in test [5], the NADPH fluorescence slope was -1.1e-05 (inactive). In test [6], the slope was 0.00604 (inactive).
On to `Cn1c(Cl)nc2ccccc21`, for which the cell count in test [1] was found to be 467. Besides, the inhibition in test [1] is 3.8% (inactive); in test [3], 45.8% (inactive); in test [7] it was 19.3% (inactive); in test [8], 51% (active). The inhibition of aggregation in test [2] is 12.8% (inactive). Also, the nuclei count is 93.2% in test [2] and 93.3% in test [3]. The fluorescence slope in test [4] is -0.514 (inactive). In addition, the NADPH fluorescence slope in test [5] is -5.9e-05 (inactive). Also, the slope in test [6] is 0.00423 (inactive).
For the molecule `COc1ccc(-c2nnn(CC(=O)c3ccc4c(c3)OCCO4)n2)cc1OC`, in test [1], the cell count was determined as 507. Also, the inhibition in test [1] is -17.7% (inactive); in test [3], 17.9% (inactive); in test [7], 19.3% (inactive); in test [8] it was 19.3% (inactive). In test [2], the inhibition of aggregation was -8.1% (inactive). The values for the nuclei count in test [2] and in test [3] were 122% and 126%, respectively. For the same molecule, the fluorescence slope in test [4] was -0.48 (inactive). Also, the NADPH fluorescence slope in test [5] was -4.4e-05 (inactive). In addition, the slope in test [6] is 0.00479 (inactive).
`Cn1c(=O)c2c(nc(Br)n2CCSc2nnnn2-c2ccccc2)n(C)c1=O`: the cell count in test [1] came out at 294. Moreover, the inhibition in test [1] was -3.4% (inactive); in test [3], -7.6% (inactive); in test [7] it was 1.27% (inactive); in test [8] it was 1.27% (inactive). Also, in test [2], the inhibition of aggregation is 19% (inactive). Further, the nuclei count is 94.6% in test [2] and 74.1% in test [3]. The fluorescence slope in test [4] is -0.36 (inactive). For the same molecule, in test [5], the NADPH fluorescence slope is -4.2e-05 (inactive). Moreover, the slope in test [6] was 0.00509 (inactive).
In the case of `COCCN(C(=O)CCC(=O)Nc1ccccn1)C(C(=O)NC1CCCC1)c1ccc(OC)cc1` (centres undefined), the cell count in test [1] was found to be 528. In addition, the inhibition in test [1] was -26.5% (inactive); in test [3], -44.5% (inactive); in test [7] it was 1.15% (inactive); in test [8], 23.2% (inactive). Besides, in test [2], the inhibition of aggregation is 16.1% (inactive). For the same molecule, the values for the nuclei count in test [2] and in test [3] were 105% and 92%, respectively. Further, in test [4], the fluorescence slope was -0.395 (inactive). For the same molecule, the NADPH fluorescence slope in test [5] is -9e-05 (inactive). Further, the slope in test [6] is 0.00514 (inactive).
Turning to `Cn1c(=O)n(CC(=O)OCc2ccccc2)c(=O)c2c1nc1n2CCCN1C1CCCCC1`, the cell count in test [1] amounted to 376. The inhibition in test [1] was 3.2% (inactive); in test [3] it was 25.3% (inactive); in test [7], -2.49% (inactive); in test [8] it was 17.2% (inactive). Moreover, the inhibition of aggregation in test [2] was 0.2% (inactive). Also, the nuclei count in test [2] turned out to be 82.9%; in test [3], 92%. Further, the fluorescence slope in test [4] is -0.479 (inactive). Also, the NADPH fluorescence slope in test [5] is -1.8e-05 (inactive). The slope in test [6] is 0.00618 (inactive).

The values are drawn from PubChem BioAssay.
